{"source": "PubChem BioAssay AID2685", "about": "(National Center for Advancing Translational Sciences (NCATS), 2010)", "note": "Screen size: about 320,000 compounds; about 2,100 (0.66%) were called active. About 53% were inconclusive and are not listed. The call rests on the fitted dose curve; in most records, active means well fitted inhibition curve with a large enough effect in the signal ratio, with a control signal flat (not every such curve was filed as active); inconclusive means small, poorly fitted or top-dose-only effect, or effect the other way, or a change in a side signal; inactive means flat fitted curve, though single readings scatter; the % refers to the signal ratio. The full list was thinned out, with actives kept by preference. Potency means the concentration at half of the fitted maximal effect.", "data": [{"test": "qHTS Assay for Lipid Storage Modulators in Drosophila S3 Cells;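 on cell number change: cells counted by Cell Tracker Red CMTPX staining in the red channel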; on lipid storage change, negative = inhibition: on the % scale 0 is the no-effect control and ±100 the full control effect", "conditions": "BODIPY lipid droplet fluorescence, 18-24 h, cells fed with added oleic acid; cell number change: measured here: cell count max response; series mostly up to 46.1 µM; lipid storage change, negative = inhibition: at the top concentration", "summary_of_the_method": "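Drosophila S3 cells loaded with oleic acid (400 uM, as added) and compounds at several concentrations; lipid droplets imaged by 488-nm laser-scanning cytometry, 500–530 nm intensity and object ratio to cell channel. Percent activity normalized to 20 uM Triacsin C.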", "units": {"cell number change": "%"}, "values": [{"smiles": "CCn1c(=O)cc(SCC(=O)NCc2ccccn2)c2ccccc21", "outcome": "inactive"}, {"smiles": "CCOC(=O)c1c(-c2ccccc2)csc1NC(=O)/C(C#N)=C/c1ccc(OC)c(OC)c1", "lipid storage change, negative = inhibition": "15.7% (inactive)", "cell number change": -0.159}, {"smiles": "O=C(CCn1nnc2ccccc21)OCC(=O)c1ccc([N+](=O)[O-])cc1", "Potency": "0.731 µM (active)", "cell number change": 5.65}, {"smiles": "COC(=O)c1ccccc1NC(=O)N1CCN(c2ccccc2F)CC1", "lipid storage change, negative = inhibition": "13.5% (inactive)", "cell number change": 25.6}, {"smiles": "O=C(CCNC(=O)Cn1ccc2ccccc2c1=O)NCc1ccccn1", "lipid storage change, negative = inhibition": "-0.0668% (inactive)", "cell number change": 1.28}, {"smiles": "COc1ccc(-n2c(SCC(=O)NCC3CCCO3)nc3c([nH]c4ccccc43)c2=O)cc1OC", "note": "(stereo not drawn)", "outcome": "inactive", "cell number change": -13.6}, {"smiles": "CCN(C(=O)CN1CCCCC1)c1c(N)n(Cc2ccccc2)c(=O)[nH]c1=O", "lipid storage change, negative = inhibition": "-1.92% (inactive)", "cell number change": 1.16}, {"smiles": "CC(C)CCNC(=O)CN(CC1CCCO1)C(=O)CCC(=O)Nc1nccs1", "note": "(stereo not drawn)", "lipid storage change, negative = inhibition": "22.3% (inactive)", "cell number change": 9.95}, {"smiles": "O=C(O)C(CCCCN1C(=O)c2ccccc2C1=O)N1C(=O)c2ccccc2C1=O", "note": "(stereo not drawn)", "Potency": "29.1 µM (active)", "cell number change": -7.36}, {"smiles": "O=C(N/N=C/c1ccco1)c1cc(-c2cccc3ccccc23)n[nH]1", "lipid storage change, negative = inhibition": "-1.16% (inactive)", "cell number change": -16.1}, {"smiles": "NC(=O)C1(N2CCCCC2)CCN(C(=O)CSc2nc3ccccc3s2)CC1", "lipid storage change, negative = inhibition": "51% (inactive)", "cell number change": -22.8}, {"smiles": "COc1ccc(C(=O)CSc2nnc(CNC(=O)c3ccccc3F)n2C)cc1OC", "lipid storage change, negative = inhibition": "-9.91% (inactive)", "cell number change": 0.87}, {"smiles": "Cc1ccsc1C=Nc1ccc(O)cc1", "lipid storage change, negative = inhibition": "-2.45% (inactive)", "cell number change": -20.6}, {"smiles": "CCN(CC)CCCN(C(=O)Cn1nnc(-c2ccc(OC)c(OC)c2)n1)C(C(=O)NC(C)(C)C)c1ccc(F)cc1", "note": "(stereo not drawn)", "lipid storage change, negative = inhibition": "-9.11% (inactive)", "cell number change": -0.835}, {"smiles": "Cc1ccc(S(=O)(=O)N(CC(=O)N2CCC(C)CC2)c2cccc(C)c2)cc1", "outcome": "inactive"}, {"smiles": "CCOc1ccc(C2C(C(=O)c3cccs3)=C(O)C(=O)N2CCN2CCOCC2)cc1", "note": "(stereo not drawn)", "outcome": "inactive", "cell number change": 7.61}, {"smiles": "COC(=O)C1=C(C)N=C2SC(C#N)=C(N)N2C1c1ccc(OC)cc1", "note": "(stereo not drawn)", "Potency": "11.6 µM (active)", "cell number change": -10.8}, {"smiles": "Cc1cccc(Nc2nc(N)c([N+](=O)[O-])c(NCCO)n2)c1", "lipid storage change, negative = inhibition": "0.152% (inactive)", "cell number change": -0.837}, {"smiles": "CC1CC(C)CN(C(=O)COC(=O)c2c[nH]c3ccccc23)C1", "note": "(stereo not drawn)", "Potency": "0.92 µM (active)", "cell number change": -17}, {"smiles": "CCCCN(c1ccccc1)c1ncnc2nc[nH]c12", "lipid storage change, negative = inhibition": "-13.1% (inactive)", "cell number change": 0.284}, {"smiles": "Cc1nn(CC(=O)Nc2ccc(S(=O)(=O)N(C)C)cc2)c(C)c1[N+](=O)[O-]", "lipid storage change, negative = inhibition": "11.6% (inactive)", "cell number change": 9.05}, {"smiles": "O=C(CSc1nnc(Nc2ccccc2F)s1)NC1CCCC1", "Potency": "11.6 µM (active)", "cell number change": -17.4}, {"smiles": "O=C(CN1C(=O)CCS(=O)(=O)c2ccccc21)Nc1cccc(Cl)c1", "lipid storage change, negative = inhibition": "0.523% (inactive)", "cell number change": -9.4}, {"smiles": "N#C/C(=C/c1ccc(C(=O)O)cc1)C(=O)Nc1ccccc1", "lipid storage change, negative = inhibition": "-13.8% (inactive)"}, {"smiles": "Cc1[nH]c2ccccc2c1SCCNC(=O)c1ccc(S(=O)(=O)N2CCCC2)cc1", "lipid storage change, negative = inhibition": "15.4% (inactive)", "cell number change": -15.8}, {"smiles": "Cc1c(NC(=O)Nc2ccc([N+](=O)[O-])cc2)c(=O)n(-c2ccccc2)n1C", "outcome": "inactive", "cell number change": -0.0298}, {"smiles": "Cn1c(=O)c(Nc2ccc(O)cc2)c2c3c(cccc31)C(=O)c1ccccc1-2", "lipid storage change, negative = inhibition": "2.84% (inactive)", "cell number change": 4.29}, {"smiles": "O=C(NCc1csc(-c2cccs2)n1)Nc1ccc(C(F)(F)F)cc1", "lipid storage change, negative = inhibition": "-3.23% (inactive)", "cell number change": -0.569}, {"smiles": "COc1cccc(CNC(=O)C2(C)Oc3ccccc3NC2=O)c1", "note": "(stereo not drawn)", "Potency": "23.1 µM (active)", "cell number change": 10.7}, {"smiles": "CC(=O)c1ccc(OCCCC(=O)Nc2cccc(S(=O)(=O)N3CCCCC3)c2)cc1", "lipid storage change, negative = inhibition": "14.7% (inactive)", "cell number change": -10.4}, {"smiles": "Cc1nnc(NC(=O)c2ccccc2Br)s1", "lipid storage change, negative = inhibition": "0.131% (inactive)", "cell number change": 8.15}, {"smiles": "Cc1ccc(N/C(N)=N/c2nc3c(c(=O)[nH]2)CCCC3)c(C)c1", "lipid storage change, negative = inhibition": "-16.9% (inactive)", "cell number change": 25.1}, {"smiles": "CCc1ccc(/C=N\\n2cnnc2)cc1", "lipid storage change, negative = inhibition": "-2.9% (inactive)", "cell number change": 2.5}, {"smiles": "COc1ccccc1C(=O)NC(=O)COC(=O)c1oc2ccccc2c1C", "lipid storage change, negative = inhibition": "-2% (inactive)", "cell number change": 20}, {"smiles": "O=C(NCc1ccncc1)NC1CCCCC1", "lipid storage change, negative = inhibition": "15.1% (inactive)", "cell number change": 5.51}, {"smiles": "Cc1cc2oc(=O)cc(CNc3ccccc3F)c2cc1O", "lipid storage change, negative = inhibition": "5.68% (inactive)", "cell number change": -14.4}, {"smiles": "CC(=O)Nc1ccc(S(=O)(=O)NCCC(=O)NCCOc2ccccc2)cc1", "lipid storage change, negative = inhibition": "1.4% (inactive)", "cell number change": -2.82}, {"smiles": "CCOc1ccccc1CN1CCNC(=O)C1CC(=O)NCCN1CCOC1=O", "note": "(stereo not drawn)", "Potency": "2.31 µM (active)", "cell number change": 19.4}, {"smiles": "CCCCNCc1cc2ccccc2o1", "lipid storage change, negative = inhibition": "-15.4% (inactive)", "cell number change": -14.5}, {"smiles": "CN(Cc1c(C(=O)N/N=C/c2c(F)cccc2Cl)nnn1-c1nonc1N)c1ccccc1", "lipid storage change, negative = inhibition": "-3.49% (inactive)", "cell number change": 8.36}, {"smiles": "CC(C)(C)N(Cc1ccccc1)C(=O)COC(=O)c1ccc([N+](=O)[O-])o1", "Potency": "11.6 µM (active)", "cell number change": -25.7}, {"smiles": "O=C(NCc1cccnc1)C1CCN(c2ccc(S(=O)(=O)N3CCOCC3)cc2Cl)CC1", "lipid storage change, negative = inhibition": "-21.4% (inactive)", "cell number change": 0.843}, {"smiles": "CC1CCN(S(=O)(=O)c2ccc3c(c2)N(CC(=O)NCCN2C(C)CCCC2C)C(=O)CS3)CC1", "note": "(stereo not drawn)", "outcome": "inactive"}, {"smiles": "COCCNC(=O)c1c(N)n(/N=C/c2ccc(F)cc2)c2nc3ccccc3nc12", "lipid storage change, negative = inhibition": "3.89% (inactive)", "cell number change": 21.5}, {"smiles": "COc1ccc(-c2cc(C(=O)N3CCN(c4ncccn4)CC3)c3ccccc3n2)c(OC)c1", "lipid storage change, negative = inhibition": "-1.54% (inactive)"}, {"smiles": "CC(C)NCCOCCSc1ccc(Cl)cc1", "Potency": "20.6 µM (active)", "cell number change": -7.67}, {"smiles": "C=CCN1C(=O)C2(OCCCO2)c2cc(Cl)ccc21", "Potency": "4.11 µM (active)", "cell number change": 7.73}, {"smiles": "Cc1ccc(OCC(=O)Nc2ccc(N3CCN(S(C)(=O)=O)CC3)cc2)cc1", "outcome": "inactive", "cell number change": 18.1}, {"smiles": "Cc1noc(C)c1COc1ccc(C(=O)NNC(=O)c2ccccc2)cc1", "lipid storage change, negative = inhibition": "12.6% (inactive)", "cell number change": 2.9}, {"smiles": "O=C(COc1ccccc1Cl)Nc1ccc(S(=O)(=O)N2CCOCC2)cc1", "outcome": "inactive", "cell number change": -11.3}, {"smiles": "CCn1cc(C(=O)OC)c(=O)c2ccc(C)nc21", "lipid storage change, negative = inhibition": "-1.46% (inactive)", "cell number change": 4.24}, {"smiles": "CCOC(=O)c1c(-c2ccccc2)csc1NC(=O)CSc1nc(N)cc(N)n1", "lipid storage change, negative = inhibition": "13.1% (inactive)", "cell number change": 11.6}, {"smiles": "CCOC(=O)C1CCCN(CCC(=O)Nc2ccc(C)c(C)c2)C1", "note": "(stereo not drawn)", "lipid storage change, negative = inhibition": "3.75% (inactive)", "cell number change": 17}, {"smiles": "O=C(O)C1CCC(=O)N1Cc1ccccc1Cl", "note": "(stereo not drawn)", "lipid storage change, negative = inhibition": "-7.87% (inactive)", "cell number change": -9.84}, {"smiles": "COc1ccc(Cl)cc1NC(=O)NCC1CCN(Cc2cc(C)ccc2C)CC1", "lipid storage change, negative = inhibition": "-4.05% (inactive)", "cell number change": -15.2}, {"smiles": "CCc1ccc(NC(=O)C2=CC(c3cccs3)=NS(=O)(=O)N2C)cc1", "Potency": "20.6 µM (active)"}, {"smiles": "O=[N+]([O-])C1=CC=C2C(=NC3(CCCCC3)N2O)C1=NCCO", "lipid storage change, negative = inhibition": "-7.19% (inactive)", "cell number change": -8.38}]}]}
